Source: ChEMBL document CHEMBL1961873, “Compounds: GSK PKIS; Assays: Nanosyn kinase panel” (2012)
Values joined by “and” are separate entries in the source; they are usually repeats but may differ in a detail not shown here. Identical values can stand only once.

How the values were obtained:
[1] = target: Fibroblast growth factor receptor 4 (Homo sapiens) (UniProt P22455); settings: at 1 µM;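 also: reported figure is the averaged percent inhibition of FGFR4, from the GSK PKIS kinase screening panel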
Fibroblast growth factor receptor 4 (Homo sapiens), sequence (P22455 22-802 limits assumed): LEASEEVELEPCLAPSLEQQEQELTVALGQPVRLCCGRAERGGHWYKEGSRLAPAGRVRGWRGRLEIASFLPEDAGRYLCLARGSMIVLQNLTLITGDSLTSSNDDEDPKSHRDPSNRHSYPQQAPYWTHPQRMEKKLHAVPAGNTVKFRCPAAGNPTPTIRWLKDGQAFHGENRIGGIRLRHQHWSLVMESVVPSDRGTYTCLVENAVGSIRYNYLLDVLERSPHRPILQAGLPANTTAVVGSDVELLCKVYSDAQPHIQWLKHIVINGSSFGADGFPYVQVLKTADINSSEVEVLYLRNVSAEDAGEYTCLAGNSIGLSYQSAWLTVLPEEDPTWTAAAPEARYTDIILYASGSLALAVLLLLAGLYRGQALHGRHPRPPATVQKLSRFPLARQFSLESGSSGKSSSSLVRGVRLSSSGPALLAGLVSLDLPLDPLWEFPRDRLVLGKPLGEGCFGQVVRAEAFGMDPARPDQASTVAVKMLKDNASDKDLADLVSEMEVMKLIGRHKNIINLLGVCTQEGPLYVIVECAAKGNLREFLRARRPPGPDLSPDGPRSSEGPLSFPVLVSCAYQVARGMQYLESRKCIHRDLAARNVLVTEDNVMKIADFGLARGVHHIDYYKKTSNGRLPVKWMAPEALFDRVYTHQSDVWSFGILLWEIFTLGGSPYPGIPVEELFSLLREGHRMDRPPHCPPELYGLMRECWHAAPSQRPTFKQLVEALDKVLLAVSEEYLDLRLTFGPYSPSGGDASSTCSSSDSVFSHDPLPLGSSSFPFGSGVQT

[2] = target: Tyrosine-protein kinase Fgr (Homo sapiens) (UniProt P09769); settings: at 0.1 µM
Tyrosine-protein kinase Fgr (Homo sapiens), sequence (P09769 2-529 limits assumed): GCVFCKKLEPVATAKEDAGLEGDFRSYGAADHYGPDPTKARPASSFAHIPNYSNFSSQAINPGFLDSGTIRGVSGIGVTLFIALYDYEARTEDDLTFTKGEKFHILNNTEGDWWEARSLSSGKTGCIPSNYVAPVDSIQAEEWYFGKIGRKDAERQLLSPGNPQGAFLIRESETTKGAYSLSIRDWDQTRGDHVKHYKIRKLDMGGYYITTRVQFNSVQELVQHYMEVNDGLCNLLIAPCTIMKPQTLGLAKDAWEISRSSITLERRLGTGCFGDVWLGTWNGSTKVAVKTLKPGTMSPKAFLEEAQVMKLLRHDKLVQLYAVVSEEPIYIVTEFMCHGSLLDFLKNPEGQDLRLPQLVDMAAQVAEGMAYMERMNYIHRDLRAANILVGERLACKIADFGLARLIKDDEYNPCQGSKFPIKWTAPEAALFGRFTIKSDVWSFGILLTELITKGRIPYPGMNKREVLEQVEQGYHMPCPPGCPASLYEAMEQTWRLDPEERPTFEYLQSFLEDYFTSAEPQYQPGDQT

[3] = target: Tyrosine-protein kinase Fgr (Homo sapiens) (UniProt P09769); settings: at 1 µM
[4] = target: Vascular endothelial growth factor receptor 1 (Homo sapiens) (UniProt P17948); settings: at 0.1 µM
Vascular endothelial growth factor receptor 1 (Homo sapiens), sequence (P17948 whole entry): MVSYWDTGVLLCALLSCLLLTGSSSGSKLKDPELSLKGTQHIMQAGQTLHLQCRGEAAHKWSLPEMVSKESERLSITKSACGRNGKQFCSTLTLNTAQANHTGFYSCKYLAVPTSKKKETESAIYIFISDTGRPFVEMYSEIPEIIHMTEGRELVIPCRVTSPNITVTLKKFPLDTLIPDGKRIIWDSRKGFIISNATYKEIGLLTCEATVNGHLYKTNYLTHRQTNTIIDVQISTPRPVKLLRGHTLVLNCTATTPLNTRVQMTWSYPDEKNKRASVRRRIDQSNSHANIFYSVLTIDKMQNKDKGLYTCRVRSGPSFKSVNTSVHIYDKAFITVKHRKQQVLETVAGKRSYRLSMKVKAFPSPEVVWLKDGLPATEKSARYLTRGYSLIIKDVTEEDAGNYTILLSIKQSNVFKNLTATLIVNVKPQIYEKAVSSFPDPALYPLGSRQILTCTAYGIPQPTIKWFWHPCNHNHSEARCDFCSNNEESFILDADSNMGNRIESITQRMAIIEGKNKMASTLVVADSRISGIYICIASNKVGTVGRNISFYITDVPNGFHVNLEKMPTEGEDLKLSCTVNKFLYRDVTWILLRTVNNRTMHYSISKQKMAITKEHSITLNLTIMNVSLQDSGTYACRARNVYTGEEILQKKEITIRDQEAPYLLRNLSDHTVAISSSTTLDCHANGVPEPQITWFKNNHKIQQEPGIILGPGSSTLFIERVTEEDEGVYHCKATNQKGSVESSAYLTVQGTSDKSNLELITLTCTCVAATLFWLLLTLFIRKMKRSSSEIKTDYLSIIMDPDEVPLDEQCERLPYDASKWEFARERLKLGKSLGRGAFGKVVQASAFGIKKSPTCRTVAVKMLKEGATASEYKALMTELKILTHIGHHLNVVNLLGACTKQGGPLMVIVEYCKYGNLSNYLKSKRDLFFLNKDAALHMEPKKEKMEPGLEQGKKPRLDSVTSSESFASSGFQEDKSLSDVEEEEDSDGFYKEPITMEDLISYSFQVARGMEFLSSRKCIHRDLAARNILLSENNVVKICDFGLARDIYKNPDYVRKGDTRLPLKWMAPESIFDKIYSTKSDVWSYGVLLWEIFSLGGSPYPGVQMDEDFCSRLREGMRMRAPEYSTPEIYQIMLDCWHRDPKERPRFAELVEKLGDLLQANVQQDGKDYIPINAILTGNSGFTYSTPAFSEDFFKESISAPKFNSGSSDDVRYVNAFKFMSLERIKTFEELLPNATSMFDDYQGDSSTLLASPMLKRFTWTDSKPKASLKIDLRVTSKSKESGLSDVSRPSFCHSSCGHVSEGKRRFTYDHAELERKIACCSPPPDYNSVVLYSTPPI

[5] = target: Vascular endothelial growth factor receptor 1 (Homo sapiens) (UniProt P17948); settings: at 1 µM
[6] = target: Receptor-type tyrosine-protein kinase FLT3 (Homo sapiens) (UniProt P36888); settings: at 0.1 µM
[7] = target: Receptor-type tyrosine-protein kinase FLT3 (Homo sapiens) (UniProt P36888); settings: at 1 µM
[8] = system: T1, Receptor-type tyrosine-protein kinase FLT3 (Homo sapiens), P36888 [D835Y]; settings: at 0.1 µM
T1 sequence (whole entry): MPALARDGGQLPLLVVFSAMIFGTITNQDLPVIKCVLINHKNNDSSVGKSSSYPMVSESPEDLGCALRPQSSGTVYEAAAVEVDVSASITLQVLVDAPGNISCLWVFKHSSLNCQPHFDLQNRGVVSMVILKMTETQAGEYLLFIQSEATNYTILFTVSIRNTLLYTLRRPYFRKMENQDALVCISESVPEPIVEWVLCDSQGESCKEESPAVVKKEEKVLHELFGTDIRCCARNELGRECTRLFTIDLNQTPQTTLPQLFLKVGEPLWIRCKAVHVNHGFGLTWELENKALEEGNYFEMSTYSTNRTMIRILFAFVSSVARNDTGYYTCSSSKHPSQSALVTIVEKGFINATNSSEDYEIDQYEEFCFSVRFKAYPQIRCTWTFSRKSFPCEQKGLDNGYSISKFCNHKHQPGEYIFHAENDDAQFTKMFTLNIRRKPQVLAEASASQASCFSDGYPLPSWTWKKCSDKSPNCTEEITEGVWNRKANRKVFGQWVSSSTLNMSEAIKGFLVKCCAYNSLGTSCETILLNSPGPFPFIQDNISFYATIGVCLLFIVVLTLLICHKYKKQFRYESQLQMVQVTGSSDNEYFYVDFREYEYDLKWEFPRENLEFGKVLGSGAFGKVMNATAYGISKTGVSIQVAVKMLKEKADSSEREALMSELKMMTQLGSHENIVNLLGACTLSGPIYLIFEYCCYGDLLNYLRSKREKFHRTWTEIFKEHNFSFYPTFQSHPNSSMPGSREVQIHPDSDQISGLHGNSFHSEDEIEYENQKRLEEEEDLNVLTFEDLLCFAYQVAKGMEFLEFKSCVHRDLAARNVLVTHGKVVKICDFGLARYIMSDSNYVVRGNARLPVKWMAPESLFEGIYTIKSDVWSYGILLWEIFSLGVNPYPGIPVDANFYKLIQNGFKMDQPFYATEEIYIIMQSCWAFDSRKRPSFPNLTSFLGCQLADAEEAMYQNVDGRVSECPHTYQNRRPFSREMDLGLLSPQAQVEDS

[9] = target: Non-receptor tyrosine-protein kinase TYK2 (Homo sapiens) (UniProt P29597); settings: at 1 µM;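 also: values are mean percent inhibition of TYK2 kinase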
Non-receptor tyrosine-protein kinase TYK2 (Homo sapiens), sequence (P29597 whole entry): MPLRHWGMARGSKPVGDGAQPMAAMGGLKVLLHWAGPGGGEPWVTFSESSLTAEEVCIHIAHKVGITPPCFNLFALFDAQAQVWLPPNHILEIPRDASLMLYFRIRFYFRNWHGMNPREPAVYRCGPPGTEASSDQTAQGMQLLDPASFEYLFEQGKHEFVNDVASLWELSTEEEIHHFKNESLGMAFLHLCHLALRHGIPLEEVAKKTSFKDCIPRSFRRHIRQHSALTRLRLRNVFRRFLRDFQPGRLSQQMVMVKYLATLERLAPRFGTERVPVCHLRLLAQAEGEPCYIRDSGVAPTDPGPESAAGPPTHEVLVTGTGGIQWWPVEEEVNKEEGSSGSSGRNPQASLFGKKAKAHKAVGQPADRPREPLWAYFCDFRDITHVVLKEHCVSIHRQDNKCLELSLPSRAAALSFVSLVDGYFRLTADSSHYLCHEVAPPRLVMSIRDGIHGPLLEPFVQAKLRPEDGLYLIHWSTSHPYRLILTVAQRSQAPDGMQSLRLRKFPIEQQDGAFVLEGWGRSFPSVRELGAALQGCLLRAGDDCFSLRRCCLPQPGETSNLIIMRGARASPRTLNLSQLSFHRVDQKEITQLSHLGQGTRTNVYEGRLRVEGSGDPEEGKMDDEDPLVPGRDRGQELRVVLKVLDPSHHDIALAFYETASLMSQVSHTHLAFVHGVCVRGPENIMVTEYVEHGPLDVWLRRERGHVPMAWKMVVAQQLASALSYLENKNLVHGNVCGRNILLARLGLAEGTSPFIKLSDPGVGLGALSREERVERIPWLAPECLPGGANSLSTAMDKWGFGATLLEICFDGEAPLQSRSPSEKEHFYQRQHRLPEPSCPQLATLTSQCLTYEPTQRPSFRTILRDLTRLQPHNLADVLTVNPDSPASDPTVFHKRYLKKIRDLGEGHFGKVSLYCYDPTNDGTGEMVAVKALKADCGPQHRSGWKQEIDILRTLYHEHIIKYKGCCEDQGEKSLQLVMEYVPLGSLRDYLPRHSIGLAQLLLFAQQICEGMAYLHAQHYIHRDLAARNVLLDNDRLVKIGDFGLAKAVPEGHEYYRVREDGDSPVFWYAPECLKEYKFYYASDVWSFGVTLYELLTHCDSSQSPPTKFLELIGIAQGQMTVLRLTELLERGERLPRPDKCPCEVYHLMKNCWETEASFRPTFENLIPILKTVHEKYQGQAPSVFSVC

[10] = target: T2, Tyrosine-protein kinase receptor TYRO3 (Homo sapiens) (UniProt Q06418); settings: at 0.1 µM;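 also: reported percentages are averaged inhibition values of TYRO3 kinase activity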
T2 sequence (whole entry): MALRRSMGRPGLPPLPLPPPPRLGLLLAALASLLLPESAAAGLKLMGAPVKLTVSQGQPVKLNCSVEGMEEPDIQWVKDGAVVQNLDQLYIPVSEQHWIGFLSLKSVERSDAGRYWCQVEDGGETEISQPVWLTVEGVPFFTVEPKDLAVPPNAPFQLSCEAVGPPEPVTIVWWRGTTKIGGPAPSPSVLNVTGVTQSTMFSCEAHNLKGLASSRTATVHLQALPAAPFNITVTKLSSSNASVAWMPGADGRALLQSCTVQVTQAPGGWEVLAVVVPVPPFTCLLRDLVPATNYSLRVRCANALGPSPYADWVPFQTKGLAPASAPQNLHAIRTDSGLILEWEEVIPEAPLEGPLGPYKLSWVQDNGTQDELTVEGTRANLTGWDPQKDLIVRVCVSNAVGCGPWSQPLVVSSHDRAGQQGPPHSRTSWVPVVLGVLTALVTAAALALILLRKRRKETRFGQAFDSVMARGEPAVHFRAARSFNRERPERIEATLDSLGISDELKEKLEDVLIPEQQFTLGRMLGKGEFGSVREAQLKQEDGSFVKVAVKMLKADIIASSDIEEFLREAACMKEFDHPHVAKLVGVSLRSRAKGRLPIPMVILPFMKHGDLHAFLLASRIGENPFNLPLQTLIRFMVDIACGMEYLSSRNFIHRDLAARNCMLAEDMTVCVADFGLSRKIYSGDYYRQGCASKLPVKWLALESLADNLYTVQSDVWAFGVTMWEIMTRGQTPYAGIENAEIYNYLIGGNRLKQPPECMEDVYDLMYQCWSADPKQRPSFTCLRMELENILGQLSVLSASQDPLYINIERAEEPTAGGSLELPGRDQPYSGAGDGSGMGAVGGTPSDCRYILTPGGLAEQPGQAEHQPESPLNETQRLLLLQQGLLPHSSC

## CS(=O)(=O)Nc1ccc(-c2cc(-c3ccccc3)cc(C(N)=O)c2N)cc1
[1]
  inhibition: 1.17%
[2]
  inhibition: -1.31%
[3]
  inhibition: 1.01%
[4]
  inhibition: 1.22%
[5]
  inhibition: 1.42%
[6]
  inhibition: 6%
[7]
  inhibition: 4.94%
[8]
  inhibition: -2.16%
[9]
  inhibition: -2.96%
[10]
  inhibition: 0.01%

## N#Cc1cccc(Nc2ncc(-c3ccccc3)o2)c1
[1]
  inhibition: 3.3%
[2]
  inhibition: 5.47%
[3]
  inhibition: 13.5%
[4]
  inhibition: 2.46%
[5]
  inhibition: 9.52%
[6]
  inhibition: 12%
[7]
  inhibition: 61.8%
[8]
  inhibition: 3.75%
[9]
  inhibition: -1.92%
[10]
  inhibition: 1.76%

## COC(=O)Nc1nc2ccc(Oc3ccc(NC(=O)Nc4cc(C(F)(F)F)ccc4F)cc3)cc2s1
[1]
  inhibition: 3.25%
[2]
  inhibition: 1.85%
[3]
  inhibition: 9.94%
[4]
  inhibition: 36%
[5]
  inhibition: 78.1%
[6]
  inhibition: 11.2%
[7]
  inhibition: 47.1%
[8]
  inhibition: -0.17%
[9]
  inhibition: 1.02%
[10]
  inhibition: 6.26%

## FC(F)(F)CNc1nccc(-c2cnn3ncccc23)n1
[1]
  inhibition: -0.36%
[2]
  inhibition: 2.09%
[3]
  inhibition: 3.01%
[4]
  inhibition: -0.04%
[5]
  inhibition: 0.56%
[6]
  inhibition: 0.41%
[7]
  inhibition: -1.47%
[8]
  inhibition: -2.63%
[9]
  inhibition: -2.6%
[10]
  inhibition: 0.93%

## CC(C)c1ccc(-c2cc(-c3c[nH]nc3-c3ccccn3)ccn2)cc1
[1]
  inhibition: 0.16%
[2]
  inhibition: 0.18%
[3]
  inhibition: 1.8%
[4]
  inhibition: 0.29%
[5]
  inhibition: 6.12%
[6]
  inhibition: -2.11%
[7]
  inhibition: 2.26%
[8]
  inhibition: 1.43%
[9]
  inhibition: -0.96%
[10]
  inhibition: 1.06%

## Nc1nonc1-c1nc2cnccc2n1C1CC1
[1]
  inhibition: 0.52% and -2.65%
[2]
  inhibition: 1.63% and 3.54%
[3]
  inhibition: 4.78% and 2.49%
[4]
  inhibition: 2.44% and 2.46%
[5]
  inhibition: 7.3% and 7.59%
[6]
  inhibition: -0.66% and 0.33%
[7]
  inhibition: 4.5% and 3.82%
[8]
  inhibition: 2.73% and -0.79%
[9]
  inhibition: -1.02% and -1.56%
[10]
  inhibition: 1.66% and 1.58%

## O=C(O[C@H]1CN[C@H](C#Cc2cc3ncnc(Nc4ccc5c(cnn5Cc5ccccc5)c4)c3s2)C1)N1CCOCC1
[1]
  inhibition: 0.38%
[2]
  inhibition: 2.54%
[3]
  inhibition: 11.2%
[4]
  inhibition: -2.71%
[5]
  inhibition: 0.04%
[6]
  inhibition: -2.76%
[7]
  inhibition: -3.41%
[8]
  inhibition: -5.14%
[9]
  inhibition: 1.01%
[10]
  inhibition: -0.42%

## OCCCNc1nccc(-c2c(-c3ccc(F)cc3)nn3cc(C(F)(F)F)ccc23)n1
[1]
  inhibition: 0.98%
[2]
  inhibition: 2.9%
[3]
  inhibition: 8.24%
[4]
  inhibition: 1.4%
[5]
  inhibition: 3.41%
[6]
  inhibition: 1.66%
[7]
  inhibition: 3.11%
[8]
  inhibition: -1.23%
[9]
  inhibition: -1.77%
[10]
  inhibition: 1.9%

## O=C(O[C@H]1CN[C@H](C#Cc2cc3ncnc(Nc4ccc(OCc5cccc(F)c5)c(Cl)c4)c3s2)C1)N1CCOCC1
[1]
  inhibition: -0.16%
[2]
  inhibition: 4.25%
[3]
  inhibition: 1.43%
[4]
  inhibition: 1.9%
[5]
  inhibition: -0.14%
[6]
  inhibition: 3.48%
[7]
  inhibition: 2.29%
[8]
  inhibition: -1.46%
[9]
  inhibition: -3.98%
[10]
  inhibition: 3.72%

## COc1cc(N2CCN(C(C)C)CC2)ccc1Nc1nc(Nc2cccc(F)c2C(=O)O)c2cc[nH]c2n1
[1]
  inhibition: 3.72%
[2]
  inhibition: 4.76%
[3]
  inhibition: 4%
[4]
  inhibition: 1.38%
[5]
  inhibition: 1.96%
[6]
  inhibition: 0.4%
[7]
  inhibition: 10.3%
[8]
  inhibition: 0.23%
[9]
  inhibition: -2.8%
[10]
  inhibition: 2.73%

## CNC(=O)c1cncc(/C=C/c2ccccc2C)c1
[1]
  inhibition: -0.62%
[2]
  inhibition: 5.41%
[3]
  inhibition: 9.23%
[4]
  inhibition: 1.31%
[5]
  inhibition: 0.49%
[6]
  inhibition: 1.85%
[7]
  inhibition: 1.3%
[8]
  inhibition: -2.2%
[9]
  inhibition: -3.23%
[10]
  inhibition: 3.13%

## COC(=O)Nc1nc2cc(Oc3ccc(NC(=O)Nc4ccccc4)cc3)ccc2[nH]1
[1]
  inhibition: -0.59%
[2]
  inhibition: 4.41%
[3]
  inhibition: 3.18%
[4]
  inhibition: 16.5%
[5]
  inhibition: 22.1%
[6]
  inhibition: 5.43%
[7]
  inhibition: 14.2%
[8]
  inhibition: -4.53%
[9]
  inhibition: -1.49%
[10]
  inhibition: 1.8%

## c1ccc(-c2n[nH]cc2-c2ccnc(-c3ccc(OCCn4ccnc4)cc3)c2)nc1
[1]
  inhibition: 4.5%
[2]
  inhibition: 0.78%
[3]
  inhibition: 2.78%
[4]
  inhibition: 5.66%
[5]
  inhibition: 29.5%
[6]
  inhibition: -0.04%
[7]
  inhibition: 2.15%
[8]
  inhibition: 2.71%
[9]
  inhibition: -0.27%
[10]
  inhibition: 1.13%

## CNC(=O)c1sc(-n2cnc3cc(OC)c(OC)cc32)cc1OCc1ccccc1C(F)(F)F
[1]
  inhibition: 1.34%
[2]
  inhibition: 4.08%
[3]
  inhibition: 10.1%
[4]
  inhibition: 1.22%
[5]
  inhibition: 0.98%
[6]
  inhibition: 2.13%
[7]
  inhibition: 3.19%
[8]
  inhibition: -3.62%
[9]
  inhibition: -3.45%
[10]
  inhibition: 1.67%

## CN1CCC(n2cnc(-c3ccc(F)cc3)c2-c2ccnc(NCCO)n2)CC1
[1]
  inhibition: 0.38%
[2]
  inhibition: 5.33%
[3]
  inhibition: 2.78%
[4]
  inhibition: 1.32%
[5]
  inhibition: 3.27%
[6]
  inhibition: 1.5%
[7]
  inhibition: 5.56%
[8]
  inhibition: -2.58%
[9]
  inhibition: -4.71%
[10]
  inhibition: 3.69%

## NS(=O)(=O)c1ccc(N/N=C2\C(=O)Nc3cccc(CCc4ccncc4)c32)cc1
[1]
  inhibition: 1.66%
[2]
  inhibition: 4.48%
[3]
  inhibition: 10.8%
[4]
  inhibition: 5.3%
[5]
  inhibition: 12%
[6]
  inhibition: 64.3%
[7]
  inhibition: 79.3%
[8]
  inhibition: 50.7%
[9]
  inhibition: -1.59%
[10]
  inhibition: 0.03%
